Among the data in PubChem BioAssay (NCATS) are activation and Potency values, retold here.

Values joined by “and” are separate entries in the source; they are usually repeats but may differ in a detail not shown here. Identical values can stand only once. Inconclusive results are not listed. Unmarked numbers belong to inactive results. Active and inactive are the calls of the source. Unless noted, calls come from the whole dose curve; as a rule, active = well fitted curve in the direction sought with a large enough effect; inconclusive = small, poorly fitted or top-dose-only effect, or another doubt; inactive = no such curve, though single readings can be large; an effect the other way counts as inactive or inconclusive.

The target in experiment [1] is Cellular tumor antigen p53 (Homo sapiens) (UniProt P04637). The experiment in a line: Primary qHTS for small molecule compounds that upregulate eGFP-tagged delta133p53alpha (in N-terminal) cells. (AID 2060322).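 For activation: series mostly up to about 56 µM; 0% = DMSO vehicle and 100% = reference activator.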 Note: nearly all actives have a fitted effect of over 75% in size. Note: potency is the fitted concentration of half-maximal effect. The following applies: NCI-H358 eGFP-delta133p53alpha fluorescence, 24 h; activation: active compounds read high. The procedure, abridged:
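NCI-H358 cells pre-induced 24 h with 10 ng/ml doxycycline to express N-terminal eGFP-delta133p53alpha, then dosed 24 h at 37C without doxycycline; fixed, Hoechst-stained, GFP intensity by laser scanning cytometry, normalized to DMSO (0%) and 57.5 uM 5-azacytidine (100%).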

The target in experiment [2] is Aldehyde dehydrogenase, mitochondrial (Homo sapiens) (UniProt P05091). The experiment is described as follows: qHTS for Inhibitors of the Aldehyde Dehydrogenase Family (ALDH2) Confirmatory screens (AID 2061303; active = well fitted inhibition curve with a large enough effect; title and protocol of this record describe different tests; note: nearly all actives have a fitted effect of over 45% in size; note: potency is the fitted concentration of half-maximal effect).
Experiment [3] shares this target. The experiment in a line: qHTS for Inhibitors of the Aldehyde Dehydrogenase Family (ALDH2) Primary screen (AID 2061308).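 Note: plate controls were vehicle for no effect and reference inhibitor for full effect; nearly all actives have a fitted effect of over 55% in size.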 In general terms: qHTS replaces the single test concentration by a dilution series.
In experiment [4] the target is Retinaldehyde dehydrogenase 3 (Homo sapiens) (UniProt P47895). The experiment in a line: qHTS for Inhibitors of the Aldehyde Dehydrogenase Family (ALDH1A3) Confirmatory screens (AID 2061311). Note: nearly all actives have a fitted effect of over 60% in size. Note: potency is the fitted concentration of half-maximal effect.
Experiment [5] has the same target. The experiment is described as follows: qHTS for Inhibitors of the Aldehyde Dehydrogenase Family (ALDH1A3) Validation screen (AID 2061312). Note: % is set by controls: 0 for no effect and ±100 for the full control effect; nearly all actives have a fitted effect of over 45% in size.
Experiment [6] concerns the target Retinal dehydrogenase 2 (Homo sapiens) (UniProt O94788). The experiment is described as follows: qHTS for Inhibitors of the Aldehyde Dehydrogenase Family (ALDH1A2) Confirmation screens (AID 2061314). Note: % is set by controls: 0 for no effect and ±100 for the full control effect; nearly all actives have a fitted effect of over 65% in size.
Experiment [7] deals with Retinaldehyde dehydrogenase 3 (Homo sapiens) (UniProt P47895). The experiment in a line: qHTS for Inhibitors of the Aldehyde Dehydrogenase Family (ALDH1A3) Primary screen (AID 2061315).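 Note: plate controls were DMSO vehicle for no effect and reference inhibitor for full effect.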
Experiment [8] addresses Aldehyde dehydrogenase 1A1 (Homo sapiens) (UniProt P00352). The experiment in a line: qHTS for Inhibitors of the Aldehyde Dehydrogenase Family (ALDH1A1) Confirmatory screens (AID 2061316). Note: nearly all actives have a fitted effect of over 65% in size. Note: potency is the fitted concentration of half-maximal effect.
Experiment [9] can be described thus: qHTS for Inhibitors of the Aldehyde Dehydrogenase Family (ALDH1A2, ALDH1A3, ALDH2, ALDH3A1) (AID 2061307). For Potency: test system not described further here; potency is the fitted concentration of half-maximal effect. Note: nearly all actives have a fitted effect of over 50% in size.

Chain of Cellular tumor antigen p53 (Homo sapiens) (P04637 whole entry, looked up): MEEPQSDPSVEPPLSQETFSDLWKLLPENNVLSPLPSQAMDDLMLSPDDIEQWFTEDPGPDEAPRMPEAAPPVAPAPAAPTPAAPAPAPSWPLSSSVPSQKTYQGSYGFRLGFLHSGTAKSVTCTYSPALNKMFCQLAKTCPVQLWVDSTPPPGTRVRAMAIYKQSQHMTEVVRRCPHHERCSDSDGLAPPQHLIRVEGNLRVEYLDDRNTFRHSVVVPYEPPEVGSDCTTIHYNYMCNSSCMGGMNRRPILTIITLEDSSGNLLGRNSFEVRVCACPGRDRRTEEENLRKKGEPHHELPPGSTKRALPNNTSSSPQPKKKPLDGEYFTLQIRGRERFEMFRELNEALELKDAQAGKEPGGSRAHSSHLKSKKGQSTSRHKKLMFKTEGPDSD

`CC1(NC(=O)c2ccc(C#Cc3cccc(F)c3)cn2)COC1`: the activation in [1] was -11.9%. The Potency entry in experiment [2], in [3], in experiment [4], in experiment [5], in [6] and in experiment [7] was “inactive” each time. For the same molecule, the Potency entry in experiment [8] is “inactive”.
As to `CC(=O)NC(C)c1cnc(-c2cnc(Oc3ccc(OC(C)C)cc3)s2)s1` (configuration not stated), the activation in experiment [1] is -20%. Besides, the Potency result in [2], in experiment [3], in [4], in [5], in experiment [6] and in experiment [7] was “inactive” each time.
As to `CC(=O)Nc1sc2c(c1-c1nc3ccccc3s1)CNC2`, the Potency in experiment [1] is 26.9 µM (active); in experiment [2], 11.3 µM (active); in experiment [9], 7.12 µM (active); in experiment [8] it was 6.34 µM (active). Moreover, the Potency result in [7] is “inactive”.
Regarding `COc1ccc2c(c1O)OC[C@H]1c3ccc(O)cc3O[C@@H]21`, in experiment [1], the activation was -14.5%. Further, the Potency entry in [2] and in experiment [3] was “inactive” throughout. Also, the Potency in experiment [4] was 22.5 µM (active).
For the molecule `Cc1ccccc1C#Cc1ccc(CCC(=O)O)cc1`, the activation in experiment [1] was 4.3%. The Potency result in experiment [2], in experiment [3], in [5], in experiment [6] and in [8] was “inactive” throughout. The Potency in experiment [4] is 10.1 µM (active).
Turning to `COc1ccnc(CCc2nc3ncccc3[nH]2)c1`, the activation in experiment [1] was -5.73%. Besides, the Potency result in [2], in experiment [9], in experiment [4], in [6], in experiment [7] and in experiment [8] was “inactive” in each case.
`COc1ccc(CCO[C@@H]2CCCC[C@H]2N2CC[C@@H](O)C2)cc1OC`: the activation in experiment [1] was -0.477%. Also, the Potency result in experiment [2], in [9], in experiment [4], in experiment [6], in experiment [7] and in experiment [8] was “inactive” each time.
`CCOC(=O)C1=C(N)Oc2ccc(Cl)cc2C1C(C#N)C(=O)OCC` (configuration not stated): the Potency in [1] was 23.9 µM (active); in experiment [4], 12.7 µM (active). Moreover, the Potency result in experiment [2], in experiment [3], in experiment [5], in experiment [7] and in experiment [8] was “inactive” throughout.
In the case of `Cc1csc2c(N[C@@H](C)CN3CCN(S(=O)(=O)c4ccc(Cl)c(Cl)c4)CC3)ncnc12`, the activation in [1] is -2.86%. Also, the Potency was 12.6 µM (active) in experiment [2]; 708 nM (active) and 224 nM (active) in [9]; 8.96 µM (active) in experiment [8]. In [7], the Potency result is “inactive”.
